Screening data deposited in PubChem by Broad Institute.
Shown are actives, neighbours in structure and some others; about 2.4% of the full set was active somewhere.
Pf Dd2 growth = blocks growth of Plasmodium falciparum Dd2 parasites; P. falciparum Dd2 growth, SYBR Green, 72 h; active compounds read low; activity change, % at 10 µM; actives 2.3% (n = 94,000); AID 1159554; in the data active = activity change below about -80%; inconclusive = no clear call, values can overlap the other calls
C diff HTS = C. difficile growth inhibition; Clostridium difficile clinical isolate growth, OD600, 24 h; active compounds read low; growth activity, negative = inhibition, % at 16 µg/mL (by protocol); AID 1259249; actives 0.25% (n = 86,000);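 active = mean growth activity at or below -80% and every replicate also at or below -80%; inconclusive = mean at or below -80% but some replicate above -80%; inactive = mean growth activity above -80%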;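 also: 0% = DMSO wells and -100% = levofloxacin 16 µg/mL wells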
An asterisk follows results filed as active; ? = inconclusive; nt = not tested or not shown; ! = not active in a repeat.

SMILES | Pf Dd2 growth | C diff HTS
COc1ccc(NC(=O)N(C)C[C@H]2OCc3ccccc3-c3c(n(C)c4ccccc34)C(=O)N([C@H](C)CO)C[C@@H]2C)c(OC)c1 | -86* | 10
C[C@]12CCCC(=O)N1CCc1c2[nH]c2ccccc12 | nt | 2
Cc1noc(C)c1NC(=O)Nc1ccc2c(c1)C(=O)N([C@H](C)CO)C[C@H](C)[C@@H](CN(C)C(=O)Nc1ccc(C(F)(F)F)cc1)OCCCC[C@H](C)O2 | -77 | 0
CCCN(C)C[C@H]1OCCCC[C@@H](C)Oc2ccc(NS(=O)(=O)c3ccc(OC)cc3)cc2C(=O)N([C@@H](C)CO)C[C@H]1C | -88* | 2
CCN1[C@@H]2c3ccc(-c4ccccc4F)c(=O)n3C[C@@H]2[C@@H](CO)[C@@H]1C(=O)NC1CCCC1 | -25 | 6
C[C@H]1CN([C@@H](C)CO)C(=O)c2cccc(NS(=O)(=O)c3cn(C)cn3)c2O[C@H]1CN(C)C | 9 | -1
COc1ccc2c3c(n(C)c2c1)[C@H](CO)NCC31CCN(Cc2ccccc2Cl)CC1 | -85* | -1
C[C@@H]1CN([C@@H](C)CO)C(=O)c2cccc(NC(=O)CCCCCC(=O)Nc3ccccc3N)c2O[C@@H]1CN(C)C(=O)Nc1ccc(C(F)(F)F)cc1 | -90* | 4
CC(C)CC#Cc1ccc2c(c1)O[C@@H](CN(C)C(=O)Cc1cccnc1)[C@@H](C)CN([C@H](C)CO)S2(=O)=O | -34 | 2
COc1ccc(NC(=O)Nc2ccc3c(c2)C(=O)N([C@@H](C)CO)C[C@@H](C)[C@H](CN(C)Cc2ccc(C(F)(F)F)cc2)OCCCC[C@@H](C)O3)cc1 | -85* | 7
COc1ccc(NC(=O)N2CCCCN3[C@@H](CO)[C@@H](c4ccc(C#Cc5ccccc5)cc4)[C@@H]3C2)cc1 | -37 | -97*
COc1ccccc1C#Cc1ccc2c(c1)[C@@H]1[C@@H](CCN1C(=O)c1ccncc1)[C@H](CO)N2 | -63 | 12
COc1ccc(NC(=O)Nc2ccc3c(c2)C(=O)N([C@H](C)CO)C[C@@H](C)[C@@H](CN(C)CC2CCCCC2)OCCCC[C@@H](C)O3)cc1 | -81* | -22
C[C@@H]1CN([C@H](C)CO)C(=O)c2cc(C#C[C@@H](C)O)cnc2O[C@H]1CN(C)C(=O)Cc1ccccn1 | 21 | -6
C[C@H](CO)N1C[C@H](C)[C@H](CN(C)Cc2ccc(C(=O)O)cc2)OCCCC[C@H](C)Oc2ccc(NS(=O)(=O)c3cccs3)cc2C1=O | 35 | 10
O=C(c1ccc(F)cc1)N1C[C@@H]2N[C@H](C1)C2c1ccc(/C=C/c2ccccc2)cc1 (stereo not given in full) | -27 | -99*!
C[C@H](CO)N1C[C@H](C)[C@@H](CN(C)S(=O)(=O)c2ccc(C(F)(F)F)cc2)OCc2ccccc2-c2c(n(C)c3ccccc23)C1=O | -90* | -4
C[C@H]1CN([C@@H](C)CO)S(=O)(=O)c2ccc(-c3cccnc3)cc2O[C@H]1CN(C)C(=O)C1CC1 | 26 | nt
CO[C@@H]1CN(C)C(=O)c2ccc(NC(=O)c3ccc(F)cc3)cc2OC[C@@H](C)N(C(=O)c2ccc(F)cc2)C[C@@H]1C | -88* | nt
COc1cccc(CN2CC3(CN(Cc4ccccn4)C3)c3c([nH]c4cc(OC)ccc34)[C@H]2CO)c1 | -87* | 13
N#C[C@@H]1[C@@H](c2ccccc2C2=CCCCC2)[C@@H](CO)N1C(=O)c1cccc(F)c1 | -14 | 8
C[C@@H]1CN([C@@H](C)CO)C(=O)c2cccc(NC(=O)Nc3ccc4c(c3)OCO4)c2O[C@@H]1CN(C)C(=O)Nc1ccc2c(c1)OCO2 | -90* | -4
C[C@@H]1CN([C@@H](C)CO)C(=O)c2cc(NC(=O)Cc3cn(C)c4ccccc34)ccc2O[C@H]1CN(C)S(=O)(=O)c1cccs1 | -32 | nt
C[C@@H]1CCCCO[C@@H](CN(C)Cc2ccc(C(=O)O)cc2)[C@@H](C)CN([C@H](C)CO)C(=O)c2cc(NC(=O)CCCN(C)C)ccc2O1 | 41 | -17
CC(=O)N(C)C[C@H]1Oc2ncc(-c3ccc(C)cc3)cc2C(=O)N([C@@H](C)CO)C[C@H]1C | 23 | 10
SMILES | Pf Dd2 growth | C diff HTS
CCC(=O)Nc1ccc2c(c1)OC[C@H](C)N(Cc1ccccn1)C[C@@H](C)[C@@H](OC)CN(C)C2=O | -53 | nt
C[C@H]1CN([C@@H](C)CO)S(=O)(=O)c2ccc(/C=C/c3ccccc3)cc2O[C@H]1CN(C)Cc1cccnc1 | -82* | 4
COc1ccc2c3c(n(C)c2c1)[C@@H](CO)N(Cc1ccccc1F)CC31CCN(C(=O)C2CC2)CC1 | -60 | 4
CO[C@@H]1CC[C@H]2CCOc3ccc(C#N)cc3C(=O)N(C)CCCC(=O)N(C)C[C@H]1O2 | nt | 2
Cc1noc(C)c1S(=O)(=O)Nc1ccc2c(c1)C(=O)N([C@H](C)CO)C[C@@H](C)[C@H](CN(C)C(=O)C1CCCCC1)OCCCC[C@@H](C)O2 | -22 | -4
C[C@H](CO)N1C[C@H](C)[C@H](CN(C)C(=O)c2ccccc2F)Oc2ncc(C#C[C@@H](C)O)cc2C1=O | nt | 2
C[C@@H]1CCCCO[C@@H](CN(C)S(=O)(=O)c2ccc(Cl)cc2)[C@H](C)CN([C@H](C)CO)C(=O)c2cc(NC(=O)C3CCCCC3)ccc2O1 | -86* | -6
COc1ccc(C#Cc2ccc3c(c2)[C@@H]2[C@@H](CCN2C(=O)c2ccncc2)[C@@H](CO)N3)cc1 | -68 | -18
CN1C[C@H](O)COC[C@H]2O[C@@H](CC(=O)NC3CCC3)CC[C@@H]21 | -24 | 7
C[C@H]1CN([C@@H](C)CO)C(=O)c2c(c3ccccc3n2C)-c2ccccc2CO[C@@H]1CN(C)Cc1ccc(O)cc1 | -59 | 2
COc1ccc(NC(=O)N(C)C[C@H]2OCCCC[C@@H](C)Oc3ccc(NC(=O)c4ccccc4)cc3C(=O)N([C@@H](C)CO)C[C@H]2C)cc1 | -62 | 0
Cc1ccc(S(=O)(=O)N(C)C[C@H]2OCCCC[C@H](C)Oc3ccc(NC(=O)Nc4ccc(F)cc4)cc3C(=O)N([C@@H](C)CO)C[C@@H]2C)cc1 | -73 | nt
C[C@@H]1CCCCO[C@@H](CN(C)C(=O)C2CCCCC2)[C@@H](C)CN([C@@H](C)CO)C(=O)c2cc(NC(=O)Nc3ccc(C(F)(F)F)cc3)ccc2O1 | ? | 12
C[C@H](CO)N1C[C@H](C)[C@H](CN(C)Cc2ccc(-c3ccccc3)cc2)Oc2c(NC(=O)Nc3ccc4c(c3)OCO4)cccc2C1=O | -2 | 3
C[C@H](CO)N1C[C@H](C)[C@H](CN(C)Cc2ccc(Cl)c(Cl)c2)OCc2ccccc2-c2c(n(C)c3ccccc23)C1=O | -74 | 18
C[C@@H]1CN([C@H](C)CO)C(=O)c2cccc(NS(=O)(=O)c3ccccc3)c2O[C@@H]1CN(C)Cc1ccc(C(=O)Nc2ccccc2N)cc1 | -85* | 7
COc1ccc(NC(=O)N(C)C[C@H]2Oc3ncc(-c4cccnc4)cc3C(=O)N([C@H](C)CO)C[C@@H]2C)cc1 | -83* | -7
CCC(=O)N1CCC2(CC1)CN(C(C)=O)[C@@H](CO)c1[nH]c3cc(OC)ccc3c12 | 1 | -4
O=C(Cc1ccccc1)N1C[C@H]2[C@@H](c3ccccc31)[C@@H](CO)N2C(=O)Cc1ccccc1 | -11 | -2
COc1ccc(NC(=O)N(C)C[C@@H]2Oc3c(NS(=O)(=O)c4cccs4)cccc3C(=O)N([C@H](C)CO)C[C@@H]2C)cc1 | -19 | 3
C[C@H](CO)N1C[C@H](C)[C@H](CN(C)Cc2ccccc2)OCc2ccccc2-c2ccccc2C1=O | -15 | nt
COc1ccc(S(=O)(=O)N2CC[C@@H]3[C@H](CO)Nc4ccc(-c5ccc(C#N)cc5)cc4[C@@H]32)cc1 | -54 | 0
